Test results published in PubChem BioAssay (NCATS).
Inconclusive results are not listed. Active and inactive are the calls of the source. Unless noted, calls come from the whole dose curve; as a rule, active = well fitted curve in the direction sought with a large enough effect; inconclusive = small, poorly fitted or top-dose-only effect, or another doubt; inactive = no such curve, though single readings can be large; an effect the other way counts as inactive or inconclusive.

Legend:
[1] = qHTS to identify inhibitors of the type 1 interferon - major histocompatibility complex class I in skeletal muscle: primary screen against the NCATS Pharmaceutical Collection (AID 1347407); conditions: human skeletal muscle cells, IFN-b-induced MHC-I HiBiT luminescence, 24 h; series mostly up to 92.2 µM;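 note: luminescence of HiBiT knocked into endogenous HLA-B as interferon-induced MHC class I level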
Outline: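 HLA-B HiBiT myoblasts, dexamethasone-free growth medium + 4 ng/ml IFN-b; compounds pinned 1 h after seeding, […] from 46 uM; 24 h, 37 C, 5% CO2; lytic HiBiT detection, 10 min RT, luminescence.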

[2] = molecular target: Protein phosphatase 1D (Homo sapiens) (UniProt O15297); assay: RapidFire Mass Spectrometry qHTS Assay for Modulators of WT P53-Induced Phosphatase 1 (WIP1) (AID 1347424); conditions: WIP1 dephosphorylation of phosphopeptide, RapidFire MS; series mostly up to 128 µM;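 note: amount of dephosphorylated VEPPL-S-QETFS peptide product formed by WIP1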
Outline: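 10 nM WIP1 + cpd, 1 h RT; + 2 uM VEPPL-pS-QETFS, 5 min RT; stop 0.5% formic acid; labelled product standard 1 uM; RapidFire MS. Buffer 50 mM Tris pH 7.5, 30 mM MgCl2, 1 mM TCEP.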

[3] = molecular target: Protein phosphatase 1D (Homo sapiens) (UniProt O15297); assay: Rhodamine-PBP qHTS Assay for Modulators of WT P53-Induced Phosphatase 1 (WIP1) (AID 1347425); conditions: recombinant WIP1, Rhodamine-PBP phosphate fluorescence, real-time; series mostly up to 116 µM
Outline: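 The read-out is the change in Rhodamine-PBP fluorescence (f1 - f0, ex 525/em 598 nm) as Pi is released, read each minute for 11 min. Final reaction: 5 nM WIP1, 10 uM phosphopeptide VEPPL-pS-QETFS, 10 uM Rh-PBP, 50 mM Tris-HCl pH 7.5, 30 mM MgCl2. Compound was preincubated with enzyme for 1 hour at room temperature.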

[4] = Primary qHTS for inhibitors of La Crosse Virus (LACV) - induced cell death in SH-SY5Y cells (AID 1508616); conditions: SH-SY5Y LACV cytopathicity rescue, ATP luminescence, 6 d; series mostly up to 9.63 µM;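 note: top concentration of the series differs between compounds; higher means more rescue of cells from virus-induced death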
Outline: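 Luminescent ATP readout (ATPLite 1step, 5 min room temperature) measured rescue from LACV-induced death after 6 days of infection at 0.01 MOI; normalized to infected DMSO wells and uninfected DMSO wells.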

[5] = molecular target: Calcium and integrin-binding protein 1 (Homo sapiens) (UniProt Q99828); assay: Primary qHTS for Identification of Calcium Integrin Binding Protein 1 (CIB1) Competitor (AID 1508620); conditions: CIB1-GST / FITC-alphaIIb peptide fluorescence polarization; series mostly up to 57.7 µM;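 note: GST tagged CIB1 binding a fluorescein labelled alphaIIb integrin peptide tracer; top concentration of the series differs between compounds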
Outline: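 CIB1-GST (1 uM final) and compound incubated 15 min at room temperature before adding FITC-alphaIIb peptide tracer (100 nM final). Competition for binding read by fluorescence polarization (ex 480, em 540) after another 15 min at room temperature.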

[6] = qHTS to identify inhibitors of the type 1 interferon - major histocompatibility complex class I in skeletal muscle: primary screen against the NCATS LOPAC collection (AID 1347405); conditions: iHSKM muscle cells, IFN-b-induced MHC-I HiBiT luminescence, 24 h; series mostly up to 45.9 µM;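 note: lytic HiBiT luminescence reporting HLA-B protein level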
Outline: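 Immortalized human C25cl48 myoblasts with HiBiT knocked into endogenous HLA-B*08:01 were stimulated with 4.0 ng/ml IFN-beta and given compounds in a 7-point, 1:4.3 titration from 46 uM final; after 24 hrs, lytic HiBiT luminescence was read.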

[7] = qHTS for inhibitors of adenylyl cyclases using a fission yeast platform: a pilot screen against the NCATS LOPAC library (AID 1347410); conditions: S. pombe CHP2027, fbp1-GFP fluorescence, 18 h; series mostly up to 57.5 µM
Outline: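 Read-out: fbp1-GFP fluorescence by laser scanning cytometry (488 nm laser), a gain of signal when AC/cAMP-PKA signalling is inhibited. Strain CHP2027 expressing AC9, GNAS and PDE4D2; compounds at up to 57 µM; 18 h, 30C.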

[8] = molecular target: Calcium and integrin-binding protein 1 (Homo sapiens) (UniProt Q99828); assay: Validation qHTS for Identification of Calcium Integrin Binding protein 1 (CIB1) Competitor (AID 1508618); conditions: CIB1-GST / FITC-alphaIIb peptide fluorescence polarization; series mostly up to 114 µM
Outline: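 CIB1-GST (1 uM final) incubated 15 min at room temperature with compounds (up to 114 uM), then FITC-labelled alphaIIb peptide (100 nM) added. FP read (Ex 480/Em 540) after 15 min, pH 7.4 buffer containing 5 mM CaCl2.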

[9] = Primary qHTS for inhibitors of SARS-S pseudo-typed particle cell entry (AID 1479145; calls by dose curve; note: nearly all actives have a fitted effect of over 45% in size); conditions: SARS-S pseudotyped particle cell entry, luciferase reporter; series mostly up to 57.1 µM
[10] = Primary qHTS for Huh7 cytotoxicity: counterscreen for inhibitors of MERS-S pseudotyped particle cell entry (AID 1479147; calls by dose curve); conditions: cell viability read-out; series mostly up to 57.1 µM
[11] = Primary qHTS for inhibitors of MERS-S pseudo-typed particle cell entry (AID 1479149; calls by dose curve; note: nearly all actives have a fitted effect of over 60% in size); conditions: MERS-S pseudotyped particle entry, luciferase; series mostly up to 57.1 µM
[12] = Primary qHTS for Vero E6 cytotoxicity: counterscreen for inhibitors of SARS-S pseudo-typed particle cell entry (AID 1479150; calls by dose curve); conditions: cell viability; series mostly up to 57.1 µM

Measured: Potency

Sequence of Calcium and integrin-binding protein 1 (Homo sapiens) (Q99828 whole entry, looked up): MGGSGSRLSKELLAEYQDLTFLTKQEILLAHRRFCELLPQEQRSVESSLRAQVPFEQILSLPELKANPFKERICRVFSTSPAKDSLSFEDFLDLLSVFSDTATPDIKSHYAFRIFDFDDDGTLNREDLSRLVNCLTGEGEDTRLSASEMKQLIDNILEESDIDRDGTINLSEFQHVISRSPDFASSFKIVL
Sequence of Protein phosphatase 1D (Homo sapiens) (O15297 whole entry, looked up): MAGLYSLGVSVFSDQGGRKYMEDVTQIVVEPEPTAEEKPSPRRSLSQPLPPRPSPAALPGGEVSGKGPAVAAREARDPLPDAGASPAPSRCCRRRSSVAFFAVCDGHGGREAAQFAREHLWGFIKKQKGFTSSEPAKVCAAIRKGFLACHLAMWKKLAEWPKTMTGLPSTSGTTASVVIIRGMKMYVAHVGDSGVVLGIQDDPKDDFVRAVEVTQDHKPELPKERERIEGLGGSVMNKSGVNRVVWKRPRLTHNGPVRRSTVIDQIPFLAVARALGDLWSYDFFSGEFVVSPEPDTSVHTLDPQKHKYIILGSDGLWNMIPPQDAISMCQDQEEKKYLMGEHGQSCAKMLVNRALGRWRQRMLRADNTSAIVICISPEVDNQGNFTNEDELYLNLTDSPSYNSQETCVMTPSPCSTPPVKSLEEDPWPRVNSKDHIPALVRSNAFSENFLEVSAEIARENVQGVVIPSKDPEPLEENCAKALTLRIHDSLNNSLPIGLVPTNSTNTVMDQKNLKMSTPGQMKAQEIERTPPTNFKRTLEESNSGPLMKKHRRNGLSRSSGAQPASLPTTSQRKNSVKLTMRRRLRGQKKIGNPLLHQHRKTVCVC

COCCOCCO
inactive: [1] | [2] | [3] | [4] | [5]

COC(C)(C)CCCC(C)C/C=C/C(C)=C/C(=O)OC(C)C (configuration not stated)
inactive: [1] | [2] | [3] | [4] | [5]

O=S(=O)(c1ccc(Cl)cc1)c1ccc(Cl)cc1
inactive: [1] | [2] | [4]

OCCCBr
inactive: [1] | [2] | [3] | [4]

O=[N+]([O-])c1c(Cl)c(Cl)cc(Cl)c1Cl
inactive: [1] | [2] | [3] | [4] | [5]

CC1=NN=C(c2ccc(N)cc2)c2cc3c(cc2C1)OCO3
inactive: [6] | [7] | [4] | [8] | [5]

Oc1ccc2c3c1O[C@H]1c4[nH]c5c(c4C[C@@]4(O)[C@@H](C2)N(CC2CC2)CC[C@]314)C[C@@]1(O)[C@H]2Cc3ccc(O)c4c3[C@@]1(CCN2CC1CC1)[C@H]5O4
inactive: [6] | [7] | [4] | [8] | [5]

C=CC(=O)NCNC(=O)C=C
inactive: [1] | [2] | [3] | [4] | [5]

C1CCC(NC2CCCCC2)CC1
inactive: [1] | [2] | [9] | [10] | [11] | [12] | [5]

CCOCCOC(C)=O
inactive: [1] | [2] | [4]

S=C(SSC(=S)N1CCCCC1)N1CCCCC1
inactive: [1] | [2]

c1cc2ccc3cccc4ccc(c1)c2c34
inactive: [1] | [2] | [3] | [4] | [5]

CCC(=O)O[C@@H]1C=C2CCC3C(CCC4(C)C3CC[C@@H]4OC(=O)CC)C2CC1 (some centres not stated)
not listed: [3] | [6] | [7] | [8]
inactive: all other assays above
